The full ranking holds about 8,300 sequences; the median of “log2 fold change of degron read counts, EGFP-low vs EGFP+ sorted cells (limma voom), compound-induced degradation” is about -1.1, and the highest 2% start at about 3.2. The sample holds the highest values, similar sequences and a random draw of the others, so the mix is not that of the screen.
Molecular target: T1, CRBN, Q96SW2
T1 chain: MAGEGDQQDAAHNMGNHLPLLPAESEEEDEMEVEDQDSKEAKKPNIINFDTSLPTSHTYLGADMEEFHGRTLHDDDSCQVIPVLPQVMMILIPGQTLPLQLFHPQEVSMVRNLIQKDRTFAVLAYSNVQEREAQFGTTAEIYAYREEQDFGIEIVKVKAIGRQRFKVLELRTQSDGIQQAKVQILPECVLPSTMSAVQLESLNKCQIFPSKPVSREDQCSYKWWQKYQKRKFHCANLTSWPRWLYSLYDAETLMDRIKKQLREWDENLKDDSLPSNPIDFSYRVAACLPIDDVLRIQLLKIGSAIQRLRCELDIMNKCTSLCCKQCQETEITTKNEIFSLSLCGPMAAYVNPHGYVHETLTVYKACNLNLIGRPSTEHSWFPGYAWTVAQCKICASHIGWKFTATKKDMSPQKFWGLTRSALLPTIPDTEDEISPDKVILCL
Experiment: log2 fold change of degron read counts, EGFP-low vs EGFP+ sorted cells (limma voom), compound-induced degradation; higher = more compound-induced degradation of the degron-EGFP fusion; degrons are variants of IKZF1/3 zinc finger 2; compound dose not given here
Settings: Jurkat, 18 h
Protocol: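 Pooled library of 8380 IKZF3 ZF2 degron mutants (positions 146-167 varied within the IKZF3 130-189 degron; only the varied core is printed, flanks not printed) fused to EGFP with IRES-mCherry, lentivirally expressed in Jurkat cells. mCherry+ cells were treated with one IMiD compound for 18 h (dose not stated) and FACS-sorted into EGFP-low and EGFP+ populations. Degron sequences were counted by NGS, and log2FC (EGFP-low vs EGFP+) was estimated by limma voom over 3 biological replicates.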

[1] = compound: compound 19 (5-tert-butyl-thalidomide)
[2] = compound: compound 22 (5-morpholino-thalidomide)
[3] = compound: compound 33 (diphenyl IMiD analogue)
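Also: pooled lentiviral library of zinc finger degron-EGFP fusions in mCherry-positive Jurkat cells, FACS-sorted after compound exposure, with degron abundance counted by next-generation sequencing.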

B1: 46F_47R_49E_50I_52G_53R_54N_55F_67L_, Q9UKT9 (peptide)
chain: FRCEICGRNFTQKGNLLRHIKL
[1]
  log2 fold change of degron read counts: -2.69
[2]
  log2 fold change of degron read counts: -2.64
[3]
  log2 fold change of degron read counts: -1.31
compound: thalidomide
  log2 fold change of degron read counts: -0.795

B2: 46F_47A_49N_50Q_52G_53A_54F_55F_67L_, Q9UKT9 (peptide)
chain: FACNQCGAFFTQKGNLLRHIKL
[1]
  log2 fold change of degron read counts: -1.64
[2]
  log2 fold change of degron read counts: -2.14
[3]
  log2 fold change of degron read counts: -1.53
compound: thalidomide
  log2 fold change of degron read counts: -2.28

B3: 46F_47R_49E_50I_52G_53R_54G_55F_67L_, Q9UKT9 (peptide)
chain: FRCEICGRGFTQKGNLLRHIKL
[1]
  log2 fold change of degron read counts: -2
[2]
  log2 fold change of degron read counts: -1.92
[3]
  log2 fold change of degron read counts: -0.0801
compound: thalidomide
  log2 fold change of degron read counts: -0.562

B4: 46F_47K_49E_50V_52G_53A_54S_55F_67L_, Q9UKT9 (peptide)
chain: FKCEVCGASFTQKGNLLRHIKL
[1]
  log2 fold change of degron read counts: 1.43
[2]
  log2 fold change of degron read counts: -1.05
[3]
  log2 fold change of degron read counts: -2
compound: thalidomide
  log2 fold change of degron read counts: 0.154

B5: 46F_47E_49E_50V_52G_53A_54S_55F_67L_, Q9UKT9 (peptide)
chain: FECEVCGASFTQKGNLLRHIKL
[1]
  log2 fold change of degron read counts: 2.09
[2]
  log2 fold change of degron read counts: -1.03
[3]
  log2 fold change of degron read counts: 1.48
compound: thalidomide
  log2 fold change of degron read counts: 2.32

B6: 46F_47G_49E_50V_52G_53A_54S_55F_67L_, Q9UKT9 (peptide)
chain: FGCEVCGASFTQKGNLLRHIKL
[1]
  log2 fold change of degron read counts: 3.37
[2]
  log2 fold change of degron read counts: 2.27
[3]
  log2 fold change of degron read counts: 1.58
compound: thalidomide
  log2 fold change of degron read counts: 0.816

B7: 46F_47W_49E_50V_52G_53A_54S_55F_67L_, Q9UKT9 (peptide)
chain: FWCEVCGASFTQKGNLLRHIKL
[1]
  log2 fold change of degron read counts: 3.77
[2]
  log2 fold change of degron read counts: 3.54
[3]
  log2 fold change of degron read counts: 2.67
compound: thalidomide
  log2 fold change of degron read counts: 1.37

B8: 46F_47S_49E_50V_52G_53A_54S_55F_67L_, Q9UKT9 (peptide)
chain: FSCEVCGASFTQKGNLLRHIKL
[1]
  log2 fold change of degron read counts: 3.58
[2]
  log2 fold change of degron read counts: 2.8
[3]
  log2 fold change of degron read counts: 2.27
compound: thalidomide
  log2 fold change of degron read counts: 1.63

B9: 46F_47C_49E_50V_52G_53A_54S_55F_67L_, Q9UKT9 (peptide)
chain: FCCEVCGASFTQKGNLLRHIKL
[1]
  log2 fold change of degron read counts: 3.45
[2]
  log2 fold change of degron read counts: 2.85
[3]
  log2 fold change of degron read counts: 2.25
compound: thalidomide
  log2 fold change of degron read counts: 2.34

B10: 46F_47D_49E_50V_52G_53A_54S_55F_67L_, Q9UKT9 (peptide)
chain: FDCEVCGASFTQKGNLLRHIKL
[1]
  log2 fold change of degron read counts: 2.81
[2]
  log2 fold change of degron read counts: 0.541
[3]
  log2 fold change of degron read counts: 0.131
compound: thalidomide
  log2 fold change of degron read counts: 0.979

B11: 46F_47T_49E_50V_52G_53A_54S_55F_67L_, Q9UKT9 (peptide)
chain: FTCEVCGASFTQKGNLLRHIKL
[1]
  log2 fold change of degron read counts: 2.27
[2]
  log2 fold change of degron read counts: 2.96
[3]
  log2 fold change of degron read counts: 2.53
compound: thalidomide
  log2 fold change of degron read counts: 3.12

B12: 46F_47W_49N_50V_52G_53A_54S_55F_67L_, Q9UKT9 (peptide)
chain: FWCNVCGASFTQKGNLLRHIKL
[1]
  log2 fold change of degron read counts: 1.46
[2]
  log2 fold change of degron read counts: 3.01
[3]
  log2 fold change of degron read counts: 1.08
compound: thalidomide
  log2 fold change of degron read counts: -0.303

B13: 46F_47Q_49E_50Q_52G_53A_54A_55F_67L_, Q9UKT9 (peptide)
chain: FQCEQCGAAFTQKGNLLRHIKL
[1]
  log2 fold change of degron read counts: -0.398
[2]
  log2 fold change of degron read counts: 0.724
[3]
  log2 fold change of degron read counts: 0.313
compound: thalidomide
  log2 fold change of degron read counts: 3.01

B14: 46L_47T_49N_50Q_52G_53F_54P_55C_67L_, Q9UKT9 (peptide)
chain: LTCNQCGFPCTQKGNLLRHIKL
[1]
  log2 fold change of degron read counts: -2.43
[2]
  log2 fold change of degron read counts: -2.96
[3]
  log2 fold change of degron read counts: -2.54
compound: thalidomide
  log2 fold change of degron read counts: -1.71

B15: 46F_47T_49E_50V_52G_53A_54F_55F_67L_, Q9UKT9 (peptide)
chain: FTCEVCGAFFTQKGNLLRHIKL
[1]
  log2 fold change of degron read counts: -0.934
[2]
  log2 fold change of degron read counts: -0.537
[3]
  log2 fold change of degron read counts: 0.743
compound: thalidomide
  log2 fold change of degron read counts: 0.936

B16: 46F_47S_49D_50Q_52G_53A_54M_55F_67L_, Q9UKT9 (peptide)
chain: FSCDQCGAMFTQKGNLLRHIKL
[1]
  log2 fold change of degron read counts: -1.8
[2]
  log2 fold change of degron read counts: -2.9
[3]
  log2 fold change of degron read counts: -1.87
compound: thalidomide
  log2 fold change of degron read counts: -2.82

B17: 46F_47S_49P_50Q_52G_53A_54A_55F_67L_, Q9UKT9 (peptide)
chain: FSCPQCGAAFTQKGNLLRHIKL
[1]
  log2 fold change of degron read counts: 0.138
[2]
  log2 fold change of degron read counts: -0.952
[3]
  log2 fold change of degron read counts: 1.89
compound: thalidomide
  log2 fold change of degron read counts: -0.879

B18: 46F_47W_49P_50I_52G_53H_54M_55F_67L_, Q9UKT9 (peptide)
chain: FWCPICGHMFTQKGNLLRHIKL
[1]
  log2 fold change of degron read counts: -0.107
[2]
  log2 fold change of degron read counts: -0.117
[3]
  log2 fold change of degron read counts: 0.131
compound: thalidomide
  log2 fold change of degron read counts: -0.274

B19: 46L_47H_49P_50I_52G_53F_54M_55C_67L_, Q9UKT9 (peptide)
chain: LHCPICGFMCTQKGNLLRHIKL
[1]
  log2 fold change of degron read counts: 2.17
[2]
  log2 fold change of degron read counts: 2.35
[3]
  log2 fold change of degron read counts: 2.28
compound: thalidomide
  log2 fold change of degron read counts: 1.44

B20: 46F_47V_49E_50Q_52G_53A_54T_55F_67L_, Q9UKT9 (peptide)
chain: FVCEQCGATFTQKGNLLRHIKL
[1]
  log2 fold change of degron read counts: -2.6
[2]
  log2 fold change of degron read counts: -1.48
[3]
  log2 fold change of degron read counts: 0.0752
compound: thalidomide
  log2 fold change of degron read counts: -0.452

B21: 46F_47L_49N_50Q_52G_53A_54D_55F_67L_, Q9UKT9 (peptide)
chain: FLCNQCGADFTQKGNLLRHIKL
[1]
  log2 fold change of degron read counts: -2.76
[2]
  log2 fold change of degron read counts: -3.21
[3]
  log2 fold change of degron read counts: -2.79
compound: thalidomide
  log2 fold change of degron read counts: -2.29

B22: 46F_47Y_49E_50I_52G_53H_54E_55F_67L_, Q9UKT9 (peptide)
chain: FYCEICGHEFTQKGNLLRHIKL
[1]
  log2 fold change of degron read counts: -2.18
[2]
  log2 fold change of degron read counts: -2.9
[3]
  log2 fold change of degron read counts: -1.81
compound: thalidomide
  log2 fold change of degron read counts: -2.55

B23: 46F_47Y_49P_50Q_52G_53A_54F_55F_67L_, Q9UKT9 (peptide)
chain: FYCPQCGAFFTQKGNLLRHIKL
[1]
  log2 fold change of degron read counts: 0.239
[2]
  log2 fold change of degron read counts: 0.269
[3]
  log2 fold change of degron read counts: 0.837
compound: thalidomide
  log2 fold change of degron read counts: -1.07

B24: 46F_47N_49E_50V_52G_53A_54S_55F_67L_, Q9UKT9 (peptide)
chain: FNCEVCGASFTQKGNLLRHIKL
[1]
  log2 fold change of degron read counts: 3.22
[2]
  log2 fold change of degron read counts: 1.38
[3]
  log2 fold change of degron read counts: 0.489
compound: thalidomide
  log2 fold change of degron read counts: 0.435

B25: 46F_47F_49E_50V_52G_53A_54S_55F_67L_, Q9UKT9 (peptide)
chain: FFCEVCGASFTQKGNLLRHIKL
[1]
  log2 fold change of degron read counts: 3.45
[2]
  log2 fold change of degron read counts: 3.66
[3]
  log2 fold change of degron read counts: 2.48
compound: thalidomide
  log2 fold change of degron read counts: 1.61

B26: 46F_47L_49E_50V_52G_53A_54S_55F_67L_, Q9UKT9 (peptide)
chain: FLCEVCGASFTQKGNLLRHIKL
[1]
  log2 fold change of degron read counts: 1.64
[2]
  log2 fold change of degron read counts: -0.285
[3]
  log2 fold change of degron read counts: 1.43
compound: thalidomide
  log2 fold change of degron read counts: 1.45

B27: 46F_47I_49N_50I_52G_53A_54G_55F_67L_, Q9UKT9 (peptide)
chain: FICNICGAGFTQKGNLLRHIKL
[1]
  log2 fold change of degron read counts: -0.991
[2]
  log2 fold change of degron read counts: 1.17
[3]
  log2 fold change of degron read counts: 1.13
compound: thalidomide
  log2 fold change of degron read counts: 1.71

B28: 46F_47T_49E_50I_52G_53R_54F_55F_67L_, Q9UKT9 (peptide)
chain: FTCEICGRFFTQKGNLLRHIKL
[1]
  log2 fold change of degron read counts: -1.56
[2]
  log2 fold change of degron read counts: -2.16
[3]
  log2 fold change of degron read counts: -1.26
compound: thalidomide
  log2 fold change of degron read counts: -1.11

Reference: the supplement of paper PMC12645437, “Orthogonal IMiD-Degron Pairs Induce Selective Protein Degradation in Cells” (ACS Chemical Biology, 2025)
